The values below come from article PMC10812921, “Transcriptional Coactivator BOB1 (OBF1, OCA-B) Modulates the Specificity of DNA Recognition by the POU-Domain Factors OCT1 and OCT2 in a Monomeric Configuration”.

Assay [1] addresses POU1 (OCT1 POU domain) (human, UniProt P14859 260-458). The assay can be described thus: EMSA-SELEX-seq; no BOB1; 20 mM Tris-HCl pH 7.6, 140 mM NaCl, 10% glycerol, 0.5 mM EDTA, 0.05% Triton X-100, 0.1 mg/mL BSA, 0.1 mg/mL poly(dI-dC), 5 mM DTT, room temperature, 20 min; high values mean tight binding. The note with it: protein: recombinant; dsDNA, one strand shown. Summed up: (§1)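 A double-stranded random 35-nt library (300 ng, PCR-amplified) was incubated with 30 ng tagged POU-domain protein, with or without 28 ng coactivator protein, in 20 μL Tris–HCl pH 7.6 binding buffer for 20 min at RT. The proteins had been expressed in E. coli BL21, purified under denaturing conditions and renatured. Complex bands from native 6% PAGE were eluted and PCR-amplified over four rounds, then sequenced on Illumina. For binding preference, the percentage of sequenced 8-mers matching a motif pattern was calculated.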

For assay [2], the target named is T1, POU2 (OCT2 POU domain) (human, UniProt P09086 175-386).
T1 sequence: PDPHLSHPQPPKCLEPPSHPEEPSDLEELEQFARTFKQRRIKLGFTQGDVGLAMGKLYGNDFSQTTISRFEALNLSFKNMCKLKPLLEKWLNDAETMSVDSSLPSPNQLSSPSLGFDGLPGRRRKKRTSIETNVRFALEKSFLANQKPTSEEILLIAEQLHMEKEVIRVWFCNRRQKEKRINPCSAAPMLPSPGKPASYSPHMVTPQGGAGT
The assay is described as above. To be noted: protein: recombinant; dsDNA, one strand shown. Summed up: as §1

Assay [3] addresses POU1 (OCT1 POU domain);BOB1 (OBF1, OCA-B) (human;human, UniProt P14859;Q16633 260-458;1-256, |). As to the kind of experiment: EMSA-SELEX-seq; with BOB1 (ternary complex band); 20 mM Tris-HCl pH 7.6, 140 mM NaCl, 10% glycerol, 0.5 mM EDTA, 0.05% Triton X-100, 0.1 mg/mL BSA, 0.1 mg/mL poly(dI-dC), 5 mM DTT, room temperature, 20 min; high values mean tight binding. To be noted: protein: recombinant;recombinant; copies: 1;1; dsDNA, one strand shown. Summed up: as §1
In general terms: Mobility shift assays separate free from complexed probe on a gel.

For assay [4], the target named is T2, POU2 (OCT2 POU domain);BOB1 (OBF1, OCA-B) (human;human, UniProt P09086;Q16633 175-386;1-256, |).
T2 sequence 1: T1 sequence
T2 sequence 2: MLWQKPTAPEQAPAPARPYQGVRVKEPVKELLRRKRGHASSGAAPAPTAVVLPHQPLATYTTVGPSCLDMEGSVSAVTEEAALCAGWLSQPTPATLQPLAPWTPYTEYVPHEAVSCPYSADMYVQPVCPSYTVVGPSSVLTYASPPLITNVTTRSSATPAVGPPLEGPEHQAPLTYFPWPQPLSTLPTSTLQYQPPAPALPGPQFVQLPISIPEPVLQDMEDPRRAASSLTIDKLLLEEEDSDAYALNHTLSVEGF
Described as above. To be noted: protein: recombinant;recombinant; copies: 1;1; dsDNA, one strand shown. Summed up:
as §1

Sequence of POU1 (OCT1 POU domain) (P14859 260-458): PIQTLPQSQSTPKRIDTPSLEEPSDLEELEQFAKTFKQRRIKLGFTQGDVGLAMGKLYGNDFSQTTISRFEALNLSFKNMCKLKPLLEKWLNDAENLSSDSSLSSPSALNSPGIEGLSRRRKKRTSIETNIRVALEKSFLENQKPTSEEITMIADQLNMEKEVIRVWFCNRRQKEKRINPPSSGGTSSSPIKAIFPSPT

On to AACCGAAA, for which the binding signal in assay [1] is 0.0271 % of ANNNNAAN 8-mers; in assay [2], 0.0293 % of ANNNNAAN 8-mers; in assay [3] it was 0.0265 % of ANNNNAAN 8-mers; in assay [4], 0.0256 % of ANNNNAAN 8-mers.
The corresponding values for ATTGAAAA are 0.09 % of ANNNNAAN 8-mers, 0.076 % of ANNNNAAN 8-mers, 0.0925 % of ANNNNAAN 8-mers and 0.0627 % of ANNNNAAN 8-mers.
The corresponding values for ACAACAAG are 0.0248 % of ANNNNAAN 8-mers, 0.0167 % of ANNNNAAN 8-mers, 0.0187 % of ANNNNAAN 8-mers and 0.014 % of ANNNNAAN 8-mers.
Take AATTAAAG: the binding signal in assay [1] is 0.187 % of ANNNNAAN 8-mers; in assay [2] it was 0.22 % of ANNNNAAN 8-mers; in assay [3], 0.112 % of ANNNNAAN 8-mers; in assay [4], 0.121 % of ANNNNAAN 8-mers.
For ACTCAAAA the same measures were 0.0427 % of ANNNNAAN 8-mers, 0.0339 % of ANNNNAAN 8-mers, 0.046 % of ANNNNAAN 8-mers and 0.0363 % of ANNNNAAN 8-mers.
Regarding AATCCAAA, the binding signal was 0.0507 % of ANNNNAAN 8-mers in assay [1], 0.0386 % of ANNNNAAN 8-mers in assay [2], 0.0726 % of ANNNNAAN 8-mers in assay [3] and 0.0371 % of ANNNNAAN 8-mers in assay [4].
The corresponding values for AAAGGAAA are 0.103 % of ANNNNAAN 8-mers, 0.0903 % of ANNNNAAN 8-mers, 0.144 % of ANNNNAAN 8-mers and 0.0933 % of ANNNNAAN 8-mers.
For AAACCAAA the same measures were 0.0538 % of ANNNNAAN 8-mers, 0.0506 % of ANNNNAAN 8-mers, 0.0761 % of ANNNNAAN 8-mers and 0.0446 % of ANNNNAAN 8-mers.
For ATTCGAAA the same measures were 0.0725 % of ANNNNAAN 8-mers, 0.0783 % of ANNNNAAN 8-mers, 0.0605 % of ANNNNAAN 8-mers and 0.0578 % of ANNNNAAN 8-mers.
Consider AGCCGAAA, for which the binding signal in assay [1] was 0.0191 % of ANNNNAAN 8-mers; in assay [2], 0.0247 % of ANNNNAAN 8-mers; in assay [3], 0.0238 % of ANNNNAAN 8-mers; in assay [4], 0.0198 % of ANNNNAAN 8-mers.
The corresponding values for AGGTAAAC are 0.0534 % of ANNNNAAN 8-mers, 0.0558 % of ANNNNAAN 8-mers, 0.0792 % of ANNNNAAN 8-mers and 0.0537 % of ANNNNAAN 8-mers.
For AGGCGAAT the same measures were 0.0618 % of ANNNNAAN 8-mers, 0.069 % of ANNNNAAN 8-mers, 0.0593 % of ANNNNAAN 8-mers and 0.0743 % of ANNNNAAN 8-mers.
The corresponding values for ATGTAAAT are 3.45 % of ANNNNAAN 8-mers, 2.89 % of ANNNNAAN 8-mers, 2.3 % of ANNNNAAN 8-mers and 3.57 % of ANNNNAAN 8-mers.
Take ATGGGAAC: the binding signal in assay [1] is 0.0496 % of ANNNNAAN 8-mers; in assay [2], 0.0443 % of ANNNNAAN 8-mers; in assay [3], 0.0488 % of ANNNNAAN 8-mers; in assay [4], 0.0421 % of ANNNNAAN 8-mers.
The corresponding values for ACCGTAAG are 0.0191 % of ANNNNAAN 8-mers, 0.0155 % of ANNNNAAN 8-mers, 0.0195 % of ANNNNAAN 8-mers and 0.0281 % of ANNNNAAN 8-mers.
For AGAAGAAT the same measures were 0.0515 % of ANNNNAAN 8-mers, 0.0737 % of ANNNNAAN 8-mers, 0.0597 % of ANNNNAAN 8-mers and 0.0603 % of ANNNNAAN 8-mers.
The corresponding values for ATCAGAAC are 0.0214 % of ANNNNAAN 8-mers, 0.0242 % of ANNNNAAN 8-mers, 0.0238 % of ANNNNAAN 8-mers and 0.0371 % of ANNNNAAN 8-mers.
On to ATTTAAAA, for which the binding signal was 0.303 % of ANNNNAAN 8-mers in assay [1], 0.299 % of ANNNNAAN 8-mers in assay [2], 0.178 % of ANNNNAAN 8-mers in assay [3] and 0.137 % of ANNNNAAN 8-mers in assay [4].
On to AGGCGAAG, for which the binding signal in assay [1] is 0.024 % of ANNNNAAN 8-mers; in assay [2], 0.0305 % of ANNNNAAN 8-mers; in assay [3] it was 0.0242 % of ANNNNAAN 8-mers; in assay [4], 0.0297 % of ANNNNAAN 8-mers.
The corresponding values for ATGTGAAG are 0.0484 % of ANNNNAAN 8-mers, 0.0627 % of ANNNNAAN 8-mers, 0.046 % of ANNNNAAN 8-mers and 0.0429 % of ANNNNAAN 8-mers.
The corresponding values for AGCCGAAT are 0.0313 % of ANNNNAAN 8-mers, 0.0368 % of ANNNNAAN 8-mers, 0.0281 % of ANNNNAAN 8-mers and 0.033 % of ANNNNAAN 8-mers.
For the sequence ACTCAAAG, the binding signal in assay [1] was 0.0336 % of ANNNNAAN 8-mers; in assay [2], 0.0242 % of ANNNNAAN 8-mers; in assay [3] it was 0.0367 % of ANNNNAAN 8-mers; in assay [4], 0.0165 % of ANNNNAAN 8-mers.
The corresponding values for ATGAAAAA are 0.149 % of ANNNNAAN 8-mers, 0.123 % of ANNNNAAN 8-mers, 0.204 % of ANNNNAAN 8-mers and 0.121 % of ANNNNAAN 8-mers.
The corresponding values for ATAATAAG are 0.182 % of ANNNNAAN 8-mers, 0.258 % of ANNNNAAN 8-mers, 0.094 % of ANNNNAAN 8-mers and 0.126 % of ANNNNAAN 8-mers.
The corresponding values for ACGGCAAG are 0.0206 % of ANNNNAAN 8-mers, 0.027 % of ANNNNAAN 8-mers, 0.0211 % of ANNNNAAN 8-mers and 0.0239 % of ANNNNAAN 8-mers.
For the sequence AATACAAG, the binding signal was 0.0637 % of ANNNNAAN 8-mers in assay [1], 0.0662 % of ANNNNAAN 8-mers in assay [2], 0.0675 % of ANNNNAAN 8-mers in assay [3] and 0.0479 % of ANNNNAAN 8-mers in assay [4].
The corresponding values for AAAAGAAC are 0.0351 % of ANNNNAAN 8-mers, 0.0443 % of ANNNNAAN 8-mers, 0.0468 % of ANNNNAAN 8-mers and 0.0338 % of ANNNNAAN 8-mers.
Consider AGTGCAAG, for which the binding signal in assay [1] is 0.0187 % of ANNNNAAN 8-mers; in assay [2], 0.0311 % of ANNNNAAN 8-mers; in assay [3], 0.0238 % of ANNNNAAN 8-mers; in assay [4], 0.0264 % of ANNNNAAN 8-mers.
